From paper PMC7862700, “An all-to-all approach to the identification of sequence-specific readers for epigenetic DNA modifications on cytosine”

How the values were obtained:
Experiment in all cases: DAPPL (digital affinity profiling via proximity ligation, sequencing); 10 mM Tris-HCl pH 7.5, 50 mM NaCl, 1 mM DTT, 4% glycerol, room temperature, 30 min; GST-TFs on glutathione beads, 16-mer random dsDNA library, 0.1% formaldehyde crosslink after washing; high values mean tight binding
FLI1 = target: T1, FLI1 (Homo sapiens, UniProt Q01543 1-452); details: protein: recombinant; tags: N-terminal GST; dsDNA, one strand shown
T1 sequence: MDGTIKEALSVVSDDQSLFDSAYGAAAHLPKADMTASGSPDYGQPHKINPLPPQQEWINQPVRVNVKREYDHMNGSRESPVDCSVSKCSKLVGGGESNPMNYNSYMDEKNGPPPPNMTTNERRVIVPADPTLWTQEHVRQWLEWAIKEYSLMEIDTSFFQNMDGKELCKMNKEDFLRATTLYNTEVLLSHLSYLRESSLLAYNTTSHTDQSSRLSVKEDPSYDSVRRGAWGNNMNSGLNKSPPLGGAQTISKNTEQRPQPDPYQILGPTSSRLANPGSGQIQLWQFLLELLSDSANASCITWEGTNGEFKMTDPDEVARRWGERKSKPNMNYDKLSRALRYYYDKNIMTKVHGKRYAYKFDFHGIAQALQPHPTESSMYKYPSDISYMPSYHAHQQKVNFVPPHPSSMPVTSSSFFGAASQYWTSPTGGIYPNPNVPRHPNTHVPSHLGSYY
In short: (§1)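 Sequencing on an Illumina NextSeq500 followed washing, crosslinking with 0.1% formaldehyde, proximity ligation (BsaI/T4 ligase, 1 h, 37 °C) and PCR amplification of pools that had been incubated for 30 min at room temperature with 200 nmole of a random double-stranded 16-mer DNA library in Tris/NaCl/DTT/glycerol buffer. Each pool held DNA-barcoded human transcription factors, expressed in yeast as GST fusions and captured on glutathione beads, plus a tag-only sample. Binding signal is a hexamer's read frequency for a factor divided by its frequency in the tag-only sample.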

ELK1 = target: T2, ELK1 (Homo sapiens, UniProt P19419 1-428); details: protein: recombinant; tags: N-terminal GST; dsDNA, one strand shown
T2 sequence: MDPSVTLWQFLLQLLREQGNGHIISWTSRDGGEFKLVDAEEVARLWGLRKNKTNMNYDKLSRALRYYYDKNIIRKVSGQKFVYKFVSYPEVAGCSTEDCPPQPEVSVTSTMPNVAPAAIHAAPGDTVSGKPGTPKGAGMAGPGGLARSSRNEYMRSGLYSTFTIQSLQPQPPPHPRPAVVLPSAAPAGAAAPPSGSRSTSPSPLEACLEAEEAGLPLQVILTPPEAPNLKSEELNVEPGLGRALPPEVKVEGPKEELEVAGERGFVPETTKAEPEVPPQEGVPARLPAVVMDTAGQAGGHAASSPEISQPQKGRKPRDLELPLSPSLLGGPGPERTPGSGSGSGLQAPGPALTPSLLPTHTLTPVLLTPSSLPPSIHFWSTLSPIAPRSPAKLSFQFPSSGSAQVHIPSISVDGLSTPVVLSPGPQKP
In short: as §1

GABPA = target: T3, GABPA (Homo sapiens, UniProt Q06546 1-454); details: protein: recombinant; tags: N-terminal GST; dsDNA, one strand shown
T3 sequence: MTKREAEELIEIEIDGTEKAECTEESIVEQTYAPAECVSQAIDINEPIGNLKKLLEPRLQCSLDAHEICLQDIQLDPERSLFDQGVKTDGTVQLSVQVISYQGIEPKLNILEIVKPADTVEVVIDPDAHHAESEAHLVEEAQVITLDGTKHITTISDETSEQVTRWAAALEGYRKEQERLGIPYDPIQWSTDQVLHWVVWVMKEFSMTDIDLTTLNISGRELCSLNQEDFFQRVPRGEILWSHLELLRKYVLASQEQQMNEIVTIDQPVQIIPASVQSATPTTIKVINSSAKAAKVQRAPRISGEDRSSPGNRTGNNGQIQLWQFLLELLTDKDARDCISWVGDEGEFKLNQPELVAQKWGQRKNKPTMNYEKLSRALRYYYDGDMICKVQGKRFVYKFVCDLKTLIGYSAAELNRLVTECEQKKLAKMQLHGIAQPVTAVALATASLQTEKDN
In short: as §1

ERG = target: T4, ERG (Homo sapiens, UniProt P11308 1-479); details: protein: recombinant; tags: N-terminal GST; dsDNA, one strand shown
T4 sequence: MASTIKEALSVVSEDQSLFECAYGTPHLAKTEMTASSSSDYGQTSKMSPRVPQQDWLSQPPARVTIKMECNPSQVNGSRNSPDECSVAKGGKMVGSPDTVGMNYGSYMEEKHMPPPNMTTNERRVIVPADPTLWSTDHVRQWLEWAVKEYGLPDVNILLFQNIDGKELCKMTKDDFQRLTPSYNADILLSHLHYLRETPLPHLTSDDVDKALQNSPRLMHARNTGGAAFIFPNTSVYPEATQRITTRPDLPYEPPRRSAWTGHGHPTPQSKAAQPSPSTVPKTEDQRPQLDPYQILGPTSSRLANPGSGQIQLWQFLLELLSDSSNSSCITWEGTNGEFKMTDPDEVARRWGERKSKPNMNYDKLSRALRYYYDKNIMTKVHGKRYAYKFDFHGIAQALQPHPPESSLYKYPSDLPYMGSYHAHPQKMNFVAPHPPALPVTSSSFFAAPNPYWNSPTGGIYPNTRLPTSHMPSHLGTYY
In short: as §1

ELF1 = ELF1 (Homo sapiens, UniProt P32519 1-619); details: protein: recombinant; tags: N-terminal GST; dsDNA, one strand shown
ELF1, sequence (P32519 whole entry): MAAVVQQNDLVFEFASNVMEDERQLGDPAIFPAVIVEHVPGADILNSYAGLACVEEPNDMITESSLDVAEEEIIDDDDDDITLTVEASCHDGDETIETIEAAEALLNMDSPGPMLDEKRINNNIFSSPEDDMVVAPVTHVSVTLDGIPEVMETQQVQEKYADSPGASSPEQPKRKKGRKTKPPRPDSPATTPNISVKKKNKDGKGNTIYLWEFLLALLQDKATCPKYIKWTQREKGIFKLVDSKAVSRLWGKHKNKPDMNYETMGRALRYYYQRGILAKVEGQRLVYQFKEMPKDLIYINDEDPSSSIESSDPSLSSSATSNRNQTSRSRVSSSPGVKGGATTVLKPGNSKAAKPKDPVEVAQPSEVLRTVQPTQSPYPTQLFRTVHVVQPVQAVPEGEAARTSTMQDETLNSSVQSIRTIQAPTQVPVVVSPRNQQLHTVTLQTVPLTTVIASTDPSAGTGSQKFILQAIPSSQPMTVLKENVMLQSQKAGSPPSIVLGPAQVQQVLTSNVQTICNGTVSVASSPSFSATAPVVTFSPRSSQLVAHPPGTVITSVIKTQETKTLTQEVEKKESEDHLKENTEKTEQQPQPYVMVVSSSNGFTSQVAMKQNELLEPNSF
In short: as §1

EHF = target: T5, EHF (Homo sapiens, UniProt Q9NZC4 1-300); details: protein: recombinant; tags: N-terminal GST; dsDNA, one strand shown
T5 sequence: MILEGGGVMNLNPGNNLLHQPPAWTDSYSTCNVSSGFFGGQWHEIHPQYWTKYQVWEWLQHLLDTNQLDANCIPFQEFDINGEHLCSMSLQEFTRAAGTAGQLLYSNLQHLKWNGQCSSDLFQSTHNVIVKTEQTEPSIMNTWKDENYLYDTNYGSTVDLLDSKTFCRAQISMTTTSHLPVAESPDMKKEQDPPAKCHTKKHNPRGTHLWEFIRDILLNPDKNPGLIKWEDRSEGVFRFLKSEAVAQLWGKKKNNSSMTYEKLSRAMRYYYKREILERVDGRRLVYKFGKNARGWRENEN
In short: as §1

SPI1 = SPI1 (Homo sapiens, UniProt P17947 1-270); details: protein: recombinant; tags: N-terminal GST; dsDNA, one strand shown
In short: as §1

SPIB = SPIB (Homo sapiens, UniProt Q01892 1-262); details: protein: recombinant; tags: N-terminal GST; dsDNA, one strand shown
SPIB, sequence (Q01892 whole entry): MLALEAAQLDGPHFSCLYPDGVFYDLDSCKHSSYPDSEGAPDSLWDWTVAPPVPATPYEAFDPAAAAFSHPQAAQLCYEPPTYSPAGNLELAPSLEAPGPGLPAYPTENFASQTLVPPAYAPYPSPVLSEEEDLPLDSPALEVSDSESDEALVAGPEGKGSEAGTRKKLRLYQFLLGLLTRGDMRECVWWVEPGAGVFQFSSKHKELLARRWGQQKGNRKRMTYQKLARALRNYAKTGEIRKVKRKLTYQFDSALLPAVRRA
In short: as §1

ELK3 = target: T6, ELK3 (Homo sapiens, UniProt P41970 1-407); details: protein: recombinant; tags: N-terminal GST; dsDNA, one strand shown
T6 sequence: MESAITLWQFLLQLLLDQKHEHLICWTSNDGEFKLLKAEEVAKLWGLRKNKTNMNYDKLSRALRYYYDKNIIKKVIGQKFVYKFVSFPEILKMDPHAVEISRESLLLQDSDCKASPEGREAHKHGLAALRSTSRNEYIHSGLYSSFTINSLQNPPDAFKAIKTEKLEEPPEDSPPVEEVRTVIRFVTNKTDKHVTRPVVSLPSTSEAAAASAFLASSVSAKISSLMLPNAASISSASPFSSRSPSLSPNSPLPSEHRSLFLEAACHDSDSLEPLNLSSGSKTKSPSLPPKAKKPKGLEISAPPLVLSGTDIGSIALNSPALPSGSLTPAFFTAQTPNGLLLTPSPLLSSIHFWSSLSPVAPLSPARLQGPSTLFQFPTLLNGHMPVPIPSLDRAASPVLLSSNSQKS
In short: as §1

FEV = target: T7, FEV (Homo sapiens, UniProt Q99581 1-238); details: protein: recombinant; tags: N-terminal GST; dsDNA, one strand shown
T7 sequence: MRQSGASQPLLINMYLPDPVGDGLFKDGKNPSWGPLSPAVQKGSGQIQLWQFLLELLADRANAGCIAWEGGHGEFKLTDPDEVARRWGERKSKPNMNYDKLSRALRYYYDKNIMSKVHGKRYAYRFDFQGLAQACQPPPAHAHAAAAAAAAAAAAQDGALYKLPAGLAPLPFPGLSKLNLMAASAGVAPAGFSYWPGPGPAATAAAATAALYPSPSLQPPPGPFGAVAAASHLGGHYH
In short: as §1

ETV5 = ETV5 (Homo sapiens, UniProt P41161 1-510); details: protein: recombinant; tags: N-terminal GST; dsDNA, one strand shown
ETV5, sequence (P41161 whole entry): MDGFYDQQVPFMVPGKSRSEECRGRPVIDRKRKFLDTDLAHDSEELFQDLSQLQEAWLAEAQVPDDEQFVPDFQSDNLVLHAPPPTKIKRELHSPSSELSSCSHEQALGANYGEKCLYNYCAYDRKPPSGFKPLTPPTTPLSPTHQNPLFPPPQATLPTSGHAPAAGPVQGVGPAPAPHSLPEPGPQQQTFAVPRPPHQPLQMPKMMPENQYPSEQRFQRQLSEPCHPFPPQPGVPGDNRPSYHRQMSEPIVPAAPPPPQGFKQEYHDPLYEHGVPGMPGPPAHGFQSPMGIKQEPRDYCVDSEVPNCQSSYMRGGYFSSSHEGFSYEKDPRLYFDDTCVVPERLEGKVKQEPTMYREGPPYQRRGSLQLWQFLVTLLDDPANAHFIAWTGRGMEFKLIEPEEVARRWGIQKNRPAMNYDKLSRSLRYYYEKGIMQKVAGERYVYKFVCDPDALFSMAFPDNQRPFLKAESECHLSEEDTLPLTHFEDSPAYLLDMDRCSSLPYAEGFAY
In short: as §1

HSF1 = HSF1 (Homo sapiens, UniProt Q00613 1-529); details: protein: recombinant; tags: N-terminal GST; chain copies: 3; dsDNA, one strand shown
HSF1, sequence (Q00613 whole entry): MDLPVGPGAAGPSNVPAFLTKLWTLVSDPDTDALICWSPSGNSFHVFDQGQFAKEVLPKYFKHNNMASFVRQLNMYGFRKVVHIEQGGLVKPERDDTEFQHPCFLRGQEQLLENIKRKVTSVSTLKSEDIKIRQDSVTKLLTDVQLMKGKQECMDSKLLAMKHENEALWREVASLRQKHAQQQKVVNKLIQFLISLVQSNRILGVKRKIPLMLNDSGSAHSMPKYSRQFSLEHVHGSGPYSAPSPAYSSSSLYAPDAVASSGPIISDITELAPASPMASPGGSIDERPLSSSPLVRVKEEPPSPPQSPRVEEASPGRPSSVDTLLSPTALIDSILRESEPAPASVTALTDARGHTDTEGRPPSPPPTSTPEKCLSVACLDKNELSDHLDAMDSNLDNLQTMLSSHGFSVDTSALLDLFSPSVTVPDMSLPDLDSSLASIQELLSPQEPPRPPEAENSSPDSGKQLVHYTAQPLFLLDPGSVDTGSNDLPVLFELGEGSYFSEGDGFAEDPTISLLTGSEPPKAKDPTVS
In short: as §1

SPIC = target: T8, SPIC (Homo sapiens, UniProt Q8N5J4 1-248); details: protein: recombinant; tags: N-terminal GST; dsDNA, one strand shown
T8 sequence: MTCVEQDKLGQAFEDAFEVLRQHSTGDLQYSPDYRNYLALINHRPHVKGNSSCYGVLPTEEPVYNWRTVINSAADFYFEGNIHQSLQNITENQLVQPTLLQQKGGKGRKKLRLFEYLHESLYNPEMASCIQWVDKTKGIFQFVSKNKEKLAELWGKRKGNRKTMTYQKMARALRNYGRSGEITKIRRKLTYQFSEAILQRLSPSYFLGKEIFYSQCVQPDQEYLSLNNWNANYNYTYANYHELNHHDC
In short: as §1

ELF4 = ELF4 (Homo sapiens, UniProt Q99607 1-663); details: protein: recombinant; tags: N-terminal GST; dsDNA, one strand shown
ELF4, sequence (Q99607 whole entry): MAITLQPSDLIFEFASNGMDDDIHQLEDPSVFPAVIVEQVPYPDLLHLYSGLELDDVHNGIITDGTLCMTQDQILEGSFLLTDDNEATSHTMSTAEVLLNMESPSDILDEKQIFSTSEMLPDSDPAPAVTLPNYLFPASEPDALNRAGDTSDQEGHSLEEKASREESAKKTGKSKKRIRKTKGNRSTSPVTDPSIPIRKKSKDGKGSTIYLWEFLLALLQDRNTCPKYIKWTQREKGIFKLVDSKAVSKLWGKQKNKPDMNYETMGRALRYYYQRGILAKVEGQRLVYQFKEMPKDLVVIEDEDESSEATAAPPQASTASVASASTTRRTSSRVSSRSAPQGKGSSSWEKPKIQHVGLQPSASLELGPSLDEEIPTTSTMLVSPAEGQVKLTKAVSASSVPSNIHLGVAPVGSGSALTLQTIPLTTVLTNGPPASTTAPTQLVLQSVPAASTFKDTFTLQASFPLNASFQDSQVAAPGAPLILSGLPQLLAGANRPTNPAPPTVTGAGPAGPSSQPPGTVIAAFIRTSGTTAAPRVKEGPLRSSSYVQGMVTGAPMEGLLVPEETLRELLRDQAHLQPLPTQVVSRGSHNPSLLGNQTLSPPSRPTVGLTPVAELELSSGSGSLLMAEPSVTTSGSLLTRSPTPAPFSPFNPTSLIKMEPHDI
In short: as §1

ELK4 = target: T9, ELK4 (Homo sapiens, UniProt P28324-2 1-405); details: protein: recombinant; tags: N-terminal GST; dsDNA, one strand shown
T9 sequence: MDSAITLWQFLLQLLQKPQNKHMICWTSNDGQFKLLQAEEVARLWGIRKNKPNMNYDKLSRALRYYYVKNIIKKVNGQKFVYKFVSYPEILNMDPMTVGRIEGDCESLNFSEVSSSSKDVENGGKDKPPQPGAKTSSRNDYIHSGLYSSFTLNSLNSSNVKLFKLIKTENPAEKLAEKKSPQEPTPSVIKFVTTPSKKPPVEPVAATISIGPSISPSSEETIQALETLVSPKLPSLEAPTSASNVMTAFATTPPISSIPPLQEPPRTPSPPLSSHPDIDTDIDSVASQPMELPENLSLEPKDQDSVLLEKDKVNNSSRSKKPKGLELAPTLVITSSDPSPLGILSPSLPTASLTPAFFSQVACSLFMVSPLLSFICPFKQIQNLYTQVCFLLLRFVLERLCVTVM
In short: as §1

ETV2 = target: T10, ETV2 (Homo sapiens, UniProt O00321 1-342); details: protein: recombinant; tags: N-terminal GST; dsDNA, one strand shown
T10 sequence: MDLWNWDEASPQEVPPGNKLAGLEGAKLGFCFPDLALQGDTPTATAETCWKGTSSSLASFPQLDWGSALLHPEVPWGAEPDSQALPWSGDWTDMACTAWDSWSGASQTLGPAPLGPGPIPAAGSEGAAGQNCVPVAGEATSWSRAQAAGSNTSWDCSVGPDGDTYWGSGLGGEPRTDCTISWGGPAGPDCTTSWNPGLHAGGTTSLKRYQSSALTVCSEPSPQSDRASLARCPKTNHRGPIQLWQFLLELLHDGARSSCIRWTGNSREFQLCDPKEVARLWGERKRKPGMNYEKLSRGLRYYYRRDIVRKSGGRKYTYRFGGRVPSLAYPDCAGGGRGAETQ
In short: as §1

ELF3 = target: T11, ELF3 (Homo sapiens, UniProt P78545 1-371); details: protein: recombinant; tags: N-terminal GST; dsDNA, one strand shown
T11 sequence: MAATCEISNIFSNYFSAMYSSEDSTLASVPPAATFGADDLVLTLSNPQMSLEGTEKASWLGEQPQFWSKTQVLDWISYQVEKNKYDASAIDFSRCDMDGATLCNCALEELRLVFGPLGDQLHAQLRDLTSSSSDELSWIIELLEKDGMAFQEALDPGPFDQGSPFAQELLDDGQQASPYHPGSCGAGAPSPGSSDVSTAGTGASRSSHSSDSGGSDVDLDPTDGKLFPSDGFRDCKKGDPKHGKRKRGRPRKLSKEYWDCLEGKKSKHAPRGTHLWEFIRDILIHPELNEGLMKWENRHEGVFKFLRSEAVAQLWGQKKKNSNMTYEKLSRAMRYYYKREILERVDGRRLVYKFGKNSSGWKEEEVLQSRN
In short: as §1

CRX = CRX (Homo sapiens, UniProt O43186 1-299); details: protein: recombinant; tags: N-terminal GST; dsDNA, one strand shown
CRX, sequence (O43186 whole entry): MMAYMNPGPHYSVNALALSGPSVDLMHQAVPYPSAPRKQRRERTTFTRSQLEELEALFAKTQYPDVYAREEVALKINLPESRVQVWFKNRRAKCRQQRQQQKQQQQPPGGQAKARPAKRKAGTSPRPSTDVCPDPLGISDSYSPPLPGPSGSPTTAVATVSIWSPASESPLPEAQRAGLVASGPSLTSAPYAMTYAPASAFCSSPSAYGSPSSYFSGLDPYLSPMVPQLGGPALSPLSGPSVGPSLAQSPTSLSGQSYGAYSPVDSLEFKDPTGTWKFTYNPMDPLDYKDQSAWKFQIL
In short: as §1

ETV1 = ETV1 (Homo sapiens, UniProt P50549 1-477); details: protein: recombinant; tags: N-terminal GST; dsDNA, one strand shown
ETV1, sequence (P50549 whole entry): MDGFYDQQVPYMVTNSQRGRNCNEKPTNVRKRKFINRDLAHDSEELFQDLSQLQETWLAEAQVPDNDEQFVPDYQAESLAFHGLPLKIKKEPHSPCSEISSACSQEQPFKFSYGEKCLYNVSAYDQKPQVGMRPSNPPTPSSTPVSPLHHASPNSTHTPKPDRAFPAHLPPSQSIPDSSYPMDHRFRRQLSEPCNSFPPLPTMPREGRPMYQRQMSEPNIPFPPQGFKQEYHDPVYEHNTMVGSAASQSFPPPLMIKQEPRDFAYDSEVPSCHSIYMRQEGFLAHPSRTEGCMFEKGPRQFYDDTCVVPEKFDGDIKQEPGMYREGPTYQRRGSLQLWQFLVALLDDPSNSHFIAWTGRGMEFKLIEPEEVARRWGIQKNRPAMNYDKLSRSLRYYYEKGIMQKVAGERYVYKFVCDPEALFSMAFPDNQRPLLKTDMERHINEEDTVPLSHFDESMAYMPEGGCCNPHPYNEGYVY
In short: as §1

ATGACC was tested, and the binding signal (FLI1) was 1.54 fold enrichment (6-mer frequency, TF over GST control), the binding signal (ELK1) was 1.58 fold enrichment (6-mer frequency, TF over GST control) and the binding signal (GABPA) was 1.78 fold enrichment (6-mer frequency, TF over GST control). For the same sequence, the binding signal (ERG) was 1.52 fold enrichment (6-mer frequency, TF over GST control), the binding signal (ELF1) was 1.6 fold enrichment (6-mer frequency, TF over GST control) and the binding signal (EHF) was 1.61 fold enrichment (6-mer frequency, TF over GST control). The binding signal (SPI1) was 1.6 fold enrichment (6-mer frequency, TF over GST control), the binding signal (SPIB) was 1.45 fold enrichment (6-mer frequency, TF over GST control) and the binding signal (ELK3) was 1.65 fold enrichment (6-mer frequency, TF over GST control). The binding signal (FEV) was 1.63 fold enrichment (6-mer frequency, TF over GST control), the binding signal (ETV5) was 1.54 fold enrichment (6-mer frequency, TF over GST control) and the binding signal (HSF1) was 1.42 fold enrichment (6-mer frequency, TF over GST control). The binding signal (SPIC) was 1.38 fold enrichment (6-mer frequency, TF over GST control), the binding signal (ELF4) was 1.66 fold enrichment (6-mer frequency, TF over GST control) and the binding signal (ELK4) was 1.54 fold enrichment (6-mer frequency, TF over GST control). The binding signal (ETV2) was 1.76 fold enrichment (6-mer frequency, TF over GST control), the binding signal (ELF3) was 1.63 fold enrichment (6-mer frequency, TF over GST control) and the binding signal (CRX) was 1.31 fold enrichment (6-mer frequency, TF over GST control). The binding signal (ETV1) was 1.62 fold enrichment (6-mer frequency, TF over GST control).
